The source made the active and inactive calls. The calls were made as follows: active = hit-call score of the fitted dose curve at least 0.9, where 1 is the maximum; inactive = score below 0.9.
Columns and labels:
[1] = ATG_GRE_CIS: Attagene CIS-FACTORIAL HepG2 Assay for human Glucocorticoid Response Elements (GRE) (AID 2282947); conditions: HepG2 GRE cis-reporter, Attagene multiplex mRNA; actives raise or lower the signal
Outline: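 Assay uses human hepatoma HepG2 cells transfected with cis-promoter reporter units, exposed 24 h. mRNA from reporters detected by RT-PCR plus capillary electrophoresis; DMSO serves as negative control and baseline.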

[2] = ATG_ISRE_CIS: Attagene CIS-FACTORIAL HepG2 Assay for human Interferon Regulatory Factor 1 (IRF1) binding to an Interferon-Stimulated Response Element (ISRE) (AID 2282948); conditions: HepG2 ISRE cis-reporter (Attagene), mRNA transcription readout; actives raise or lower the signal
Outline: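 Cell-based cis-reporter assay; HepG2; 24 h exposure; reporter mRNA by RT-PCR plus capillary electrophoresis fluorescence; activity in either direction scored relative to DMSO.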

[3] = ATG_M_32_CIS: Attagene CIS-FACTORIAL HepG2 Assay for M32 Transcription Factor (Internal Marker) (AID 2282949); conditions: HepG2 Attagene cis-factorial M32 reporter, mRNA; actives raise or lower the signal;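 also: background control marker of the multiplexed CIS panel rather than a real target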
Outline: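 Internal background marker read-out: RT-PCR/capillary electrophoresis fluorescence of reporter transcripts from transiently transfected HepG2 cells after 24 h chemical exposure. Activity fitted bidirectionally relative to DMSO negative control.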

[4] = ATG_M_06_CIS: Attagene CIS-FACTORIAL HepG2 Assay for M06 Transcription Factor (Internal Marker) (AID 2282950); conditions: HepG2 Attagene CIS-FACTORIAL M06 internal marker reporter; actives raise or lower the signal
Outline: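 HepG2 cells transiently transfected with cis-regulated multiple reporter transcription units were exposed to chemical for 24 h; reporter mRNA was quantified by RT-PCR, 6-FAM primer labelling, HpaI digestion and capillary electrophoresis, fitted bidirectionally against DMSO.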

[5] = target: Hypoxia-inducible factor 1-alpha (Homo sapiens) (UniProt Q16665); experiment: ATG_HIF1a_CIS: Attagene CIS-FACTORIAL HepG2 Assay for human Hypoxia Inducible Factor 1 (HIF1A) (AID 2282951); conditions: HepG2 Attagene cis-factorial HIF1a reporter transcription; actives raise or lower the signal
Sequence of Hypoxia-inducible factor 1-alpha (Homo sapiens) (Q16665 whole entry, looked up): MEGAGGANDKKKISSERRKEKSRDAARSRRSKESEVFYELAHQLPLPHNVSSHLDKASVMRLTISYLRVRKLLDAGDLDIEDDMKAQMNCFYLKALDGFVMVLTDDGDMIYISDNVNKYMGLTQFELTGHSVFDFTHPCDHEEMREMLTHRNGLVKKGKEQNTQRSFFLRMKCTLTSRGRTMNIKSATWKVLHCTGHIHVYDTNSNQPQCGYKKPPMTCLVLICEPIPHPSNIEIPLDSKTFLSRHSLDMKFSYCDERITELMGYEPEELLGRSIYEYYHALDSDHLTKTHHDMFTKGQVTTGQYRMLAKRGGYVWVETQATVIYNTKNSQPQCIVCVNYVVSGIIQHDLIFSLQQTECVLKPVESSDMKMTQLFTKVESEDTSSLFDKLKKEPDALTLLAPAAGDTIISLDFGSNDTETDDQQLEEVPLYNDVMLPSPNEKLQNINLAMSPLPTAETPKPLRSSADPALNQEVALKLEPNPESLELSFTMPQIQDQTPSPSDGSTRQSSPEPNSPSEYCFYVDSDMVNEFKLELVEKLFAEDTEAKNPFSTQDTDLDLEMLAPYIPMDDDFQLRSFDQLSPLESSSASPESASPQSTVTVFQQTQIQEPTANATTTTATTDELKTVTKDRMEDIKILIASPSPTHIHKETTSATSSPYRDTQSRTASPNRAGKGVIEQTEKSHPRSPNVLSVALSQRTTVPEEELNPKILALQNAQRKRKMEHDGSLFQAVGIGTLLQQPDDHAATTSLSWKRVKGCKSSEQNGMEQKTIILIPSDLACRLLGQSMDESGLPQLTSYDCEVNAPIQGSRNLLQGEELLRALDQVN
Outline: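 HepG2, transient cis-reporter library, 24 h dosing. RNA → RT (oligo dT) → PCR → 6-FAM primer extension → HpaI → CE. Bidirectional curve fit vs DMSO.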

[6] = target: Hepatocyte nuclear factor 6 (Homo sapiens) (UniProt Q9UBC0); experiment: ATG_HNF6_CIS: Attagene CIS-FACTORIAL HepG2 Assay for human Hepatocyte Nuclear Factor 6 (HNF6) (AID 2282952); conditions: HepG2 Attagene cis-factorial HNF6 reporter transcription; actives raise or lower the signal
Sequence of Hepatocyte nuclear factor 6 (Homo sapiens) (Q9UBC0 whole entry, looked up): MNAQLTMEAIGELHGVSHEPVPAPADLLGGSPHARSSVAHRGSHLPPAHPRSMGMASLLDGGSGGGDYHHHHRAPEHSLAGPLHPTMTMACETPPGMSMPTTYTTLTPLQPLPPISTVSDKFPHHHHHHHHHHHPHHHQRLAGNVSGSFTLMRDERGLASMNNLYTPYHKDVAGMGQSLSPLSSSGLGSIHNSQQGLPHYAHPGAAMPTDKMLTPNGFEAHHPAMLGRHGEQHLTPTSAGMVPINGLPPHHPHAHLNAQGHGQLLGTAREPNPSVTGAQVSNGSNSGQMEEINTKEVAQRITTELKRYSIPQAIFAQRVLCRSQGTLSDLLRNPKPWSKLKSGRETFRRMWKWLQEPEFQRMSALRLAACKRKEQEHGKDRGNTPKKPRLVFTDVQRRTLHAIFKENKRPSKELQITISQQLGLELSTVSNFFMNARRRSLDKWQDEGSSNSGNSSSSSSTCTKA
Outline: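 HepG2 cells transiently transfected with cis-element-driven multiple reporter transcription units, dosed 24 h; reporter mRNA quantified by RT-PCR, FAM primer extension, HpaI digestion and capillary electrophoresis; bidirectional fit versus DMSO baseline.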

[7] = target: Heat shock factor protein 1 (Homo sapiens) (UniProt Q00613); experiment: ATG_HSE_CIS: Attagene CIS-FACTORIAL HepG2 Assay for human Heat Shock Transcription Factor 1 (HSE) (AID 2282953); conditions: HepG2 HSE cis-reporter, Attagene RNA transcription; actives raise or lower the signal
Sequence of Heat shock factor protein 1 (Homo sapiens) (Q00613 whole entry, looked up): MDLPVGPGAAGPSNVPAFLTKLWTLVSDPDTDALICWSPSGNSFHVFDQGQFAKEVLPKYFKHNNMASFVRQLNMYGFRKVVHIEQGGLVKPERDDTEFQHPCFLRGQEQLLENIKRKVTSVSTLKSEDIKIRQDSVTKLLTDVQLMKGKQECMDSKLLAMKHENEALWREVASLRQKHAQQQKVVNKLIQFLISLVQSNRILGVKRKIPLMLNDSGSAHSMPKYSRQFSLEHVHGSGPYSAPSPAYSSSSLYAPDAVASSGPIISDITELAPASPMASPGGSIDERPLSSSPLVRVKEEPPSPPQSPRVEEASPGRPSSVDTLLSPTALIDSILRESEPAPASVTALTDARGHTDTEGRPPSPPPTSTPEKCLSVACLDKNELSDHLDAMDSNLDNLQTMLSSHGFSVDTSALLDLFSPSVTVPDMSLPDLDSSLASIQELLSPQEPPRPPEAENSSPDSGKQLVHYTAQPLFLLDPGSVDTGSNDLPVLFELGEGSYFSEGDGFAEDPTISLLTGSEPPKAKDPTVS
Outline: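 HepG2 cells transiently transfected with multiple reporter transcription units under cis-regulatory promoter control, measuring endogenous transcription factor activity. After 24 h chemical exposure, reporter mRNA quantified by RT-PCR, fluorescent labelling, HpaI digestion and capillary electrophoresis; bidirectional fit versus DMSO.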

[8] = ATG_MRE_CIS: Attagene CIS-FACTORIAL HepG2 Assay for human Metal Responsive Element (MRE) (AID 2282954); conditions: HepG2 MRE cis-reporter transcription, Attagene multiplex; actives raise or lower the signal
Outline: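 After a 24 h chemical exposure, transiently transfected HepG2 cells yield RNA whose reporter sequences are amplified, FAM-labelled and sized by capillary electrophoresis. Curves are fitted bidirectionally relative to DMSO.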

[9] = ATG_PBREM_CIS: Attagene CIS-FACTORIAL HepG2 Assay for human Phenobarbital-responsive Enhancer Module (PBREM) (AID 2282955); conditions: HepG2 PBREM cis-reporter, Attagene multiplexed transcription; actives raise or lower the signal
Outline: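 HepG2, transient MRTU transfection, 24 h dosing; RNA → oligo(dT) RT → PCR → 6-FAM extension → HpaI → CE. Bidirectional fit vs DMSO.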

[10] = target: Paired box protein Pax-6 (Homo sapiens) (UniProt P26367); experiment: ATG_Pax6_CIS: Attagene CIS-FACTORIAL HepG2 Assay for human Paired Box 6 (PAX6) (AID 2282956); conditions: HepG2 CIS-FACTORIAL PAX6 reporter transcription, RNA readout; actives raise or lower the signal
Sequence of Paired box protein Pax-6 (Homo sapiens) (P26367 whole entry, looked up): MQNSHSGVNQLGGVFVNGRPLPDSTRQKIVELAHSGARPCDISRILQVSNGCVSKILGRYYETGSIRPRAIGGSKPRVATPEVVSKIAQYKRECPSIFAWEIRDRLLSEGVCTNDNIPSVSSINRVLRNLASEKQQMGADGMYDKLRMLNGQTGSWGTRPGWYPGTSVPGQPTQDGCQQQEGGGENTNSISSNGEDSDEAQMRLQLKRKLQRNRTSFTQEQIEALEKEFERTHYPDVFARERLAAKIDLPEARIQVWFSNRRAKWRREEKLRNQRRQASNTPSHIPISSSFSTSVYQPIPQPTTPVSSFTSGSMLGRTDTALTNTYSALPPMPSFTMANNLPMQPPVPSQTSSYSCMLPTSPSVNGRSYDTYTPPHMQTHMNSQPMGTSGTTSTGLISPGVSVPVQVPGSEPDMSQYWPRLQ
Outline: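 Multiplexed cis-reporter HepG2 system; 24 h treatment; reporter mRNA read by RT-PCR/CE fluorescence; bidirectional fit vs DMSO.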

[11] = ATG_PXRE_CIS: Attagene CIS-FACTORIAL HepG2 Assay for human Pregnane X Receptor Element (PXRE) (AID 2282957); conditions: HepG2 Attagene CIS-FACTORIAL PXRE reporter, mRNA; actives raise or lower the signal
Outline: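 HepG2 cells transiently transfected with cis-regulated multiple reporter transcription units; endogenous factor activity measured as reporter mRNA 24 h after dosing. RT-PCR, fluorescent primer extension, HpaI digestion, capillary electrophoresis; bidirectional fit versus DMSO baseline.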

[12] = ATG_PPRE_CIS: Attagene CIS-FACTORIAL HepG2 Assay for human Peroxisome Proliferator-activated Response Element (PPRE) (AID 2282958); conditions: HepG2 PPRE cis-element reporter, Attagene transcription factor profiling; actives raise or lower the signal
Outline: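 Transcript-level reporter induction in transfected HepG2 cells after 24 h chemical exposure, quantified by fluorescence from RT-PCR products separated by capillary electrophoresis.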

[13] = ATG_RORE_CIS: Attagene CIS-FACTORIAL HepG2 Assay for human RAR-related Orphan Receptor Element (RORE) (AID 2282959); conditions: HepG2 Attagene cis-factorial RORE reporter, mRNA; actives raise or lower the signal
Outline: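 Multiplexed reporter assay measuring mRNA induction from a cis promoter element in transiently transfected HepG2 cells after 24 h treatment. Detection via RT-PCR and capillary electrophoresis fluorescence; DMSO serves as baseline.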

[14] = ATG_Sox_CIS: Attagene CIS-FACTORIAL HepG2 Assay for human SRY-box transcription factor (SOX) (AID 2282960); conditions: HepG2 Attagene cis-factorial SOX reporter, mRNA; actives raise or lower the signal
Outline: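 Cells were transfected with reporter constructs under cis-regulatory promoters, then exposed to chemicals for 24 h. Reporter transcripts were quantified by fluorescence after RT-PCR and capillary electrophoresis; activity was fitted in both directions against DMSO.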

[15] = target: Transcription factor Sp1 (Homo sapiens) (UniProt P08047); experiment: ATG_Sp1_CIS: Attagene CIS-FACTORIAL HepG2 Assay for human Specificity Protein 1 (Sp1) (AID 2282961); conditions: HepG2 Sp1 cis-reporter transcription, actives raise or lower the signal
Sequence of Transcription factor Sp1 (Homo sapiens) (P08047 whole entry, looked up): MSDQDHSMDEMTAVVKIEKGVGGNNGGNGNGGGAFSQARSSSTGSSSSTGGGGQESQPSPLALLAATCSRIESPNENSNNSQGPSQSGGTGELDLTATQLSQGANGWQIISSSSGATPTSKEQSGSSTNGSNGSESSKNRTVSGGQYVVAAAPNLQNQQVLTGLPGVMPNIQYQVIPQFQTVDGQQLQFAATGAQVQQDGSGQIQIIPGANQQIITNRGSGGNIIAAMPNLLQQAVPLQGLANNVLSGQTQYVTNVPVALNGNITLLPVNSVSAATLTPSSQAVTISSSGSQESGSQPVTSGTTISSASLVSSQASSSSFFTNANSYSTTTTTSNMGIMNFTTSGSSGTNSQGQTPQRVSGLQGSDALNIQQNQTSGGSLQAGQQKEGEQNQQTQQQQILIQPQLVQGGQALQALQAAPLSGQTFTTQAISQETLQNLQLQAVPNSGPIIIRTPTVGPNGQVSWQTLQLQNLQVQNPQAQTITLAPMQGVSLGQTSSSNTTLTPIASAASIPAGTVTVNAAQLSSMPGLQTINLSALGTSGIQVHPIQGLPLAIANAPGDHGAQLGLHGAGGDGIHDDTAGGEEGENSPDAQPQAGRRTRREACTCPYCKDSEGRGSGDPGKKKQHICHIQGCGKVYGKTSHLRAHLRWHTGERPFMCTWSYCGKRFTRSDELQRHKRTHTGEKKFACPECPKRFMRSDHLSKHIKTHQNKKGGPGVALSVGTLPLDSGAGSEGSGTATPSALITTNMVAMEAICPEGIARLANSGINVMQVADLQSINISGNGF
Outline: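 Measures mRNA induction of an Sp1-linked reporter in HepG2 cells 24 h post-dosing. Multiplexed reporters read by RT-PCR and capillary electrophoresis; DMSO serves as negative control and baseline.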

[16] = ATG_SREBP_CIS: Attagene CIS-FACTORIAL HepG2 Assay for human Sterol Regulatory Element Binding (SREBP) (AID 2282962); conditions: HepG2 Attagene cis-factorial SREBP reporter, mRNA; actives raise or lower the signal
Outline: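 mRNA induction of transfected cis-promoter reporters in HepG2 cells, 24 h post-dose. Detection: RT-PCR with 6-FAM-labelled products, HpaI digest, capillary electrophoresis. DMSO served as negative control and baseline.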

[17] = target: Signal transducer and activator of transcription 3 (Homo sapiens) (UniProt P40763); experiment: ATG_STAT3_CIS: Attagene CIS-FACTORIAL HepG2 Assay for human Signal Transducer and Activator of Transcription 3 (STAT3) (AID 2282963); conditions: HepG2, Attagene cis-factorial STAT3 reporter transcription; actives raise or lower the signal
Sequence of Signal transducer and activator of transcription 3 (Homo sapiens) (P40763 whole entry, looked up): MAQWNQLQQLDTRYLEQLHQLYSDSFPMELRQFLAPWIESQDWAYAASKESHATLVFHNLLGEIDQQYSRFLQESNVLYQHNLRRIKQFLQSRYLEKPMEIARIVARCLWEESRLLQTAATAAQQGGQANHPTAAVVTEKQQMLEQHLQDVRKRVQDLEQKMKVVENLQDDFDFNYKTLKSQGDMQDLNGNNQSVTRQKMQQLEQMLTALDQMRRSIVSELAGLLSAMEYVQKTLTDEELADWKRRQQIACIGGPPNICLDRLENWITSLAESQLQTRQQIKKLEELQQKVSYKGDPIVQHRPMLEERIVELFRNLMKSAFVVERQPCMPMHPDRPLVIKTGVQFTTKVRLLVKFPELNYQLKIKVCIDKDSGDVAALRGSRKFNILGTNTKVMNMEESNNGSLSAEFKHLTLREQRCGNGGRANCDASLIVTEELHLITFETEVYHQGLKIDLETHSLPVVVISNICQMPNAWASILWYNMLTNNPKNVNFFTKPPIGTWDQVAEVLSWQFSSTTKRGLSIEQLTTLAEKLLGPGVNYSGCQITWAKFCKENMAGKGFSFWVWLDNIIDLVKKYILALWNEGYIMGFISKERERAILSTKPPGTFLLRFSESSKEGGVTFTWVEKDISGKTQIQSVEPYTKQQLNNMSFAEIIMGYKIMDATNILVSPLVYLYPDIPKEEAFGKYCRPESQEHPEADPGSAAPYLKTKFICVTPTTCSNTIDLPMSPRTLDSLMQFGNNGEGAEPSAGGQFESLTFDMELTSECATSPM
Outline: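 After a 24 h compound incubation, total RNA from MRTU-transfected HepG2 cells was converted to cDNA and reporter sequences PCR-amplified, labelled and profiled by capillary electrophoresis. Gain and loss of signal were referenced to DMSO.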

[18] = ATG_TA_CIS: Attagene CIS-FACTORIAL HepG2 Assay for human TA Basal Promoter (AID 2282964); conditions: HepG2 Attagene CIS-factorial TA basal promoter reporter; actives raise or lower the signal
Outline: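 HepG2 cells transiently transfected with multiplexed cis-promoter reporter units, dosed 24 h. Reporter mRNA measured by RT-PCR, 6-FAM labelling, HpaI digestion and capillary electrophoresis; bidirectional fit versus DMSO baseline, serving as background control.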

[19] = ATG_TCF_b_cat_CIS: Attagene CIS-FACTORIAL HepG2 Assay for human T-Cell-Factor with beta-catenin (TCF/b-cat) (AID 2282965); conditions: HepG2 TCF/beta-catenin cis-reporter transcription, actives raise or lower the signal
Outline: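 Measured: reporter mRNA in HepG2 transiently transfected with cis-promoter reporter units, 24 h after chemical addition. Fitting was bidirectional, DMSO as negative control.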

[20] = ATG_TAL_CIS: Attagene CIS-FACTORIAL HepG2 Assay for human TAL Basal Promoter (AID 2282966); conditions: HepG2 Attagene cis-factorial TAL promoter reporter; actives raise or lower the signal;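 also: background control endpoint measuring basal TAL promoter reporter mRNA not a specific factor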
Outline: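 HepG2 cells were transiently transfected with promoter-driven multiplexed reporter units and dosed for 24 h. Reporter mRNA was measured by RT-PCR with capillary electrophoresis fluorescence; bidirectional fits used DMSO as baseline, serving as a background control.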

Measured: AC50

CC(=O)C(Cl)C(=O)N(C)C (configuration not stated)
active: [8] 100 µM
inactive: all other assays above

Cc1ccccc1C(=O)Nc1cccc(OC(C)C)c1
active: [11] 2.89 µM
inactive: all other assays above

Cn1sc(Cl)cc1=O
active: [12] 100 µM
inactive: all other assays above

C1CCC(NC2CCCCC2)CC1
active: [11] 16.7 µM
inactive: all other assays above

CNC(=O)O/N=C/C(C)(C)S(C)=O (configuration not stated)
active: [7] 154 µM
inactive: all other assays above

COc1ccc(OC)c(C=O)c1
active: [11] 16.9 µM
not listed: [9] | [20]
inactive: all other assays above

O=C(CCl)CCl
active: [1] 33.4 µM | [2] 33.4 µM | [3] 54.6 µM | [5] 45.6 µM | [6] 33.4 µM | [7] 58.7 µM | [8] 48.9 µM | [10] 41.3 µM | [11] 49.3 µM | [15] 33.4 µM | [16] 46 µM | [19] 23.4 µM
inactive: [4] | [12] | [13] | [14] | [17] | [18] | [20]

From PubChem BioAssay (EPA / NIEHS)
